DRD3 antagonist: blocks the human D3 dopamine receptor | D3R cells, DiscoveRx beta-arrestin luminescence, antagonist mode; stronger effect = lower value | max response, negative = inhibition, % | 2.5% of 360,000 active | AID 652054; in the data active = max response below about -50%; inconclusive = no clear call, values can overlap the other calls; note: % is set by controls: 0 for no effect and ±100 for the full control effect
Target sequence (P35462 whole entry, looked up): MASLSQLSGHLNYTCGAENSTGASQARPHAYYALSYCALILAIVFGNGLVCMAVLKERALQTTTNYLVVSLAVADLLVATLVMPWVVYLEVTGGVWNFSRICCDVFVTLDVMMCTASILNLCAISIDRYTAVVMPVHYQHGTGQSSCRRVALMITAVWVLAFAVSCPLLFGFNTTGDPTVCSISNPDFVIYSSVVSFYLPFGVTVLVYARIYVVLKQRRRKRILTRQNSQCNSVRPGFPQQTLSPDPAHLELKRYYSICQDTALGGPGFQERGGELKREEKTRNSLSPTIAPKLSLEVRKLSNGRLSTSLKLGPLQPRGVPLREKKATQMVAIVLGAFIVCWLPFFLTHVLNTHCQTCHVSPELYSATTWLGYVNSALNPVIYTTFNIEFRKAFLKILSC
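Cells expressing the human receptor were seeded at 1500 cells/well, incubated overnight at 37 degrees C in 5% CO2, then exposed to library compounds with dopamine controls for 90 minutes at 37 degrees C before luminescent detection.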
ATXN2 expr inh: ATXN2 expression inhibition. HEK-293 ATXN2-luciferase reporter, luminescence, 24 h. Potency, µM (titrated, usually from 57 µM), for inactives: at the top dose activity change, negative = inhibition, hits mostly inhibitors. 0.72% of 360,000 active. AID 1745845; note: potency is the fitted concentration of half-maximal effect; % is set by controls: 0 for no effect and ±100 for the full control effect; nearly all actives have a fitted effect of over 55% in size
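ATXN2-luciferase reporter cells (luciferase flanked by upstream and downstream ATXN2 gene portions) were treated 24 h at 37 °C with compounds at up to 57 uM. SteadyGlo luminescence gave expression; GF-AFC fluorescence gave viability.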
D3 ag: agonists of human D3 dopamine receptor. P35462. 0.58% of 410,000 active. D3R DiscoveRx beta-arrestin cells, luminescence, 90 min. max activation, %. AID 652048; in the data active = max activation above about 30%; note: 0% is about no effect
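Agonist-mode cell screen: cells plated at 1500/well and incubated overnight at 37 °C, then exposed to library compounds for 90 min at 37 °C. Detection reagent was added for 30–60 min at room temperature, and luminescence was read.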
HepG2 tox: counter-screen for TGF-b inhibitors: cytotoxicity in HepG2 cells; HepG2 CAGA-GFP viability, ATP luminescence, 18 h; Potency, µM (titrated, usually from 46.1 µM), for inactives: top-dose activity change, negative = cytotoxicity, most hits filed as cytotoxic; 0.76% of 410,000 active; AID 588856; note: potency is the fitted concentration of half-maximal effect
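CellTiter-Glo luminescence gave cytotoxicity after 18 hours at 37 degrees C. The cells were HepG2 CAGA-GFP in 1% FBS DMEM, stimulated with 500 pg/mL TGF-beta after compound addition. %Activity was normalised to no-cell wells (complete cell-killing) and DMSO (no toxicity), and curves were fitted and classified.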
TGFb SMAD3 inh: blocks TGF-b signaling; Potency, µM (series often up to 46.1 µM), for inactives: top-dose activity, negative = inhibition, usual class: inhibitors; HepG2 CAGA-GFP TGF-b/SMAD3 reporter, GFP fluorescence, 18 h; TGF-beta stimulated, 500 pg/mL final; 1.2% of 410,000 active; note: potency is the fitted concentration of half-maximal effect; % is set by controls: 0 for no effect and ±100 for the full control effect; nearly all actives have a fitted effect of over 65% in size
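First, reporter cells (HEPG2 CAGA-GFP) rested 2 h at 37 degrees C. Next, compounds were pinned in and TGF-beta added to 500 pg/mL final. After 18 h, GFP was imaged per cell and summed per well.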
ATXN viability: cell viability loss in ATXN counter-screen; S2 cells (HEK-293 line with an ATXN2-luciferase reporter) viability, CellTiter-Fluor protease fluorescence, 24 h; Potency, µM (doses to about 56.7 µM), usual class: cytotoxic; 0.49% of 400,000 active; note: potency is the fitted concentration of half-maximal effect; nearly all actives have a fitted effect of over 40% in size
Starred values were filed as active, the others as inactive; i = inactive; ? = inconclusive; · = no result shown. Hits are enriched below; roughly 4.8% of the tested compounds scored in any of these assays. Unless noted, calls come from the whole dose curve; as a rule, active = well fitted curve in the direction sought with a large enough effect; inconclusive = small, poorly fitted or top-dose-only effect, or another doubt; inactive = no such curve, though single readings can be large; an effect the other way counts as inactive or inconclusive.

SMILES | DRD3 antagonist | ATXN2 expr inh | D3 ag | HepG2 tox | TGFb SMAD3 inh | ATXN viability
COc1cc(=O)n2c(c1C(=O)N(C)Cc1nonc1C)CCN(C(=O)c1cccc(C)c1C)CC2 | · | · | · | · | · | i
CC(=O)NC1=C(NC2CCS(=O)(=O)C2)C(=O)c2ccccc2C1=O (configuration not stated) | -4 | -27% | -15 | -56% | ? | ?
CCc1ccc(CNc2ccc(O)cc2)cc1 | -25 | -12% | -1 | 13µM* | 8.9µM* | i
Cc1[nH]c2ccccc2c1/C=C/C(=O)c1ccncc1 | -6 | -19% | 1 | -18% | 13% | ·
FC(F)(F)c1cc(CCN2CCNC[C@@H]2c2ccccc2)cc(C(F)(F)F)c1 | 0 | ? | -3 | -86% | ? | 35µM*
Cn1ccc2c(-c3ccc(C(F)(F)F)cc3)cc3c(c21)C1CCC3O1 (configuration not stated) | 32 | 0% | 6 | -26% | ? | i
O=C(C1CC12CCN(Cc1cccc3cccnc13)CC2)N1CCN(Cc2cccs2)CC1 (configuration not stated) | · | · | · | · | · | i
Cc1ccc(N2CCN(C(=O)c3cnn(-c4ccc(C)c(C)c4)c3C3CCNCC3)CC2)c(C)c1 | · | ? | -19 | -91% | ? | i
CN(C)C(=S)N=c1ssc(=S)n1Cc1ccccc1 | -12 | -23% | 2 | -59% | 2.2µM* | ?
Cc1ccc(N(Cc2cccs2)C(=O)C(C)Oc2ccc(Cl)c(C)c2)cc1 (configuration not stated) | · | · | -20 | -29% | ? | ·
NCCCn1c(C(=O)c2ccc(Cl)cc2)c2ccc(C(F)(F)F)cc2[n+]1[O-] | -16 | 5% | -7 | -46% | 18% | i
COc1ccccc1C(=O)N1CCN=C1c1ccccc1 | -9 | 6% | 34* | 3% | 3% | i
COC(=O)c1ccccc1NS(=O)(=O)c1ccc(NC(C)=O)cc1 | 15 | 9% | 3 | 2% | 1% | i
CCOc1ccc(CCN2C(=S)N([C@@H](CC(C)C)CN3CCCC3CN3C(=S)NC[C@@H]3CC(C)C)C[C@@H]2Cc2ccc(O)cc2)cc1 (some centres not stated) | 1 | ? | 4 | -13% | ? | ?
COc1cccc(-c2c(-c3cc(OC)cc(OC)c3)n(C)c3ccc(-c4ccc5[nH]ccc5c4)cc23)c1 | 30 | -11% | 32* | -13% | -6% | i
COc1ccc(CN2CCC(Cc3ccccc3)CC2)c(C)c1C | -19 | ? | -22 | -32% | -5% | i
CCN(CC)C(=O)NC1CC2CCCC(C1)N2Cc1ccccc1 (configuration not stated) | -65* | 6% | -11 | -28% | 2% | i
Cn1c(=O)c2sccc2n2c(CCCC(=O)Nc3ccc(Oc4ccccc4)cc3)nnc12 | · | · | 5 | -38% | 13µM* | ·
Cc1cccc(Nc2nc(N)c([N+](=O)[O-])c(N3CC(C)OC(C)C3)n2)c1 (configuration not stated) | 2 | -29% | 1 | 1% | 0% | ?
Cc1nc2ccccc2nc1OCc1ccccc1 | -30 | 17% | 1 | -7% | -15% | i
CCOc1ccc(S(=O)(=O)NCC(c2cccs2)S(=O)(=O)c2ccc(C)cc2)cc1 (configuration not stated) | · | · | -14 | -36% | 5µM* | ·
Fc1cccc(Cc2c(-c3ccccc3)nc3c(Cl)cc(C(F)(F)F)cn23)c1 | -22 | 14% | 62* | -2% | -2% | i
CCOC(=O)c1c(CN2CCCCC2)n(C)c2cc(Br)c(O)c(CN(C)C)c12 | -68* | -19% | -10 | -16% | 0% | ?
O=C(NCCCN1CCCCC1)c1[nH]c2ccccc2c1Sc1ccc(Cl)cc1 | · | ? | 3 | 13µM* | ? | ·
Cc1cc(=O)n2nc(N3CCCC(C(=O)NCCCN4CCc5ccccc5C4)C3)sc2n1 (configuration not stated) | -86* | -3% | -17 | -4% | -21% | i
SMILES | DRD3 antagonist | ATXN2 expr inh | D3 ag | HepG2 tox | TGFb SMAD3 inh | ATXN viability
O=[N+]([O-])c1ccc(/C=N/n2c(-c3cccnc3)n[nH]c2=S)cc1 | -56* | -10% | -15 | 20% | -27% | i
CC1CCN(c2ccc3c(c2)S(=O)(=O)c2cccc(C(=O)NC[C@@H]4CCCO4)c2C3=O)CC1 | 108 | 9% | 31* | 3% | 0% | i
CC1(C)CC(=O)C(C=Nc2ccc(C(=O)c3ccccc3)cc2N=CC2=C(O)CC(C)(C)CC2=O)=C(O)C1 | -118* | -16% | -24 | -22% | 10% | i
Cc1cccc(OCC(=O)NCC(=O)N/N=C/c2cc(Br)cc(Br)c2O)c1 | -81* | 14µM* | -25 | -15% | -4% | i
COc1ccc(-n2c(=O)c3c4c(sc3n(CC(=O)N3CCCCC3C)c2=O)CCC4)c(OC)c1 (configuration not stated) | · | · | 2 | 4% | -7% | ·
COc1ccc(/C=C/C(=O)NC(=S)NNC(=O)Cc2cccs2)cc1OC | -72* | -13% | 1 | -29% | -1% | i
Clc1ccc2scc(CN3CCCCC3)c2c1 | -88* | -16% | -58 | -22% | -2% | i
CCN(CC)c1ccc(NS(=O)(=O)c2ccc3c(c2)CCCN3C(C)=O)c(C)c1 | · | ? | -3 | -10% | ? | i
CC(C)(C)n1cnc2cc(NS(=O)(=O)c3ccccc3)ccc21 | 10 | 13% | -3 | 0% | 11% | i
COc1cc(C)c(CN2CCOc3ccc(C(O)c4cccnc4)cc3C2)cc1C (configuration not stated) | · | · | · | · | · | i
COc1ccc(CCNC(=O)c2cc(C(=O)c3cc(C)ccc3O)cn(CCc3ccc(OC)cc3)c2=O)cc1 | 67 | -2% | 31* | -28% | -4% | i
CCCC(=O)Nc1ccc2c(c1)nc(CCN1CCN(c3ccccn3)CC1)n2C | -5 | -19% | 57* | -14% | -7% | i
COc1cc(-c2cccc(Cl)c2)cc2c1OCCN(C(=O)CCn1ccc(C)n1)C2 | · | · | · | · | · | i
CC(O)(COc1ccccc1)c1ccc2c(c1)CN(Cc1cccc3ncccc13)CCO2 (configuration not stated) | · | · | · | · | · | i
CCc1nc2c(OCC(=O)N3CCOCC3)cccn2c1N(C)C(=O)COc1ccccc1 | -53* | 1% | 2 | 2% | -3% | i
Cc1ccc2onc(CNC(=O)NCc3ccccc3)c2c1 | · | 2% | 7 | -27% | -20% | i
CC(=O)Nc1ccc(S(=O)(=O)Nc2ccc3c(c2)CCC3)cc1 | -10 | -22% | 2 | -10% | -20% | i
Cc1ccc(CN2CCN(/N=C/c3cc([N+](=O)[O-])ccc3Cl)CC2)cc1 | -61* | -2% | -16 | -9% | -4% | i
CCOc1ccc(CN2CCN(C(=O)c3ccccc3)CC2)cc1 | -80* | -25% | -15 | 11% | 0% | i
CC(=O)OCc1cc(-c2nn(C)c(=O)c3ccccc23)ccc1C | -5 | -11% | -2 | 0% | -1% | i

Screening data (PubChem)
